In the supplement of paper PMC4709259 one finds mean cell size and cell count data, which are given here for 26 compounds.

Assay [1] concerns Jurkat. Put plainly: mean cell size (FSC-A) relative to DMSO control (fraction of control); higher = larger cells. Particulars: 48 h. The procedure, abridged:
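Jurkat cells seeded at 600 cells/µl were incubated 1 h, then exposed for 48h to the Enzo Screen-Well FDA Approved Drug Library v2.0 at 25µM in 0.9% (v/v) final DMSO. Drugs that cut counts below 20% of controls were diluted 10-fold and retested, down to 25nM. Cell count and mean cell size (forward scatter area) were read on an Accuri C6 flow cytometer, relative to solvent-only controls. Plates held 6-12 controls; values are means of 3 biological replicates.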

In assay [2] the test system is Jurkat. Put plainly: cell count relative to DMSO control (fraction of control); higher = more cells (less growth inhibition). Particulars: 48 h.

Structures can show the parent of a compound that is named as a salt. ± gives the standard deviation.

The compound `CS(=O)(=O)CCNCc1ccc(-c2ccc3ncnc(Nc4ccc(OCc5cccc(F)c5)c(Cl)c4)c3c2)o1` [Lapatinib Ditosylate] (concentration: 25 µM) gave a mean cell size in the assay on Jurkat [1] of 0.924 ± 0.072. Moreover, the cell count in the assay on Jurkat [2] worked out at 0.911 ± 0.14.

As to `CC1(C)NC(=O)N(c2ccc([N+](=O)[O-])c(C(F)(F)F)c2)C1=O` [Nilutamide] (concentration: 25 µM), the mean cell size in the assay with Jurkat [1] was determined as 0.954 ± 0.029. In the assay on Jurkat [2], this compound returned a cell count of 0.638 ± 0.066.

Regarding `Nc1nnc(-c2cccc(Cl)c2Cl)c(N)n1` [Lamotrigine] (concentration: 25 µM), the mean cell size in the assay on Jurkat [1] amounted to 1.01 ± 0.028. This compound also displayed a cell count with Jurkat [2] of 0.734 ± 0.16.

Regarding `CNC(=C[N+](=O)[O-])NCCSCc1csc(CN(C)C)n1` [Nizatidine] (concentration: 25 µM), the mean cell size in the assay with Jurkat [1] was determined as 0.976 ± 0.011. In the assay on Jurkat [2], this compound had a cell count of 0.809 ± 0.02.

In the assay on Jurkat [1], `C[C@H](N)[C@H](O)c1cccc(O)c1` [Metaraminol Bitartrate] (concentration: 25 µM) returned a mean cell size of 1.04 ± 0.058. Further, in the assay on Jurkat [2], the cell count is 0.774 ± 0.12.

On to `CCN1CC(CCN2CCOCC2)C(c2ccccc2)(c2ccccc2)C1=O` (configuration not stated) [Doxapram·HCl] (concentration: 25 µM), for which, in the assay on Jurkat [1], the mean cell size worked out at 0.928 ± 0.013. Also, in the assay on Jurkat [2], the cell count came out at 1.01 ± 0.015.

Compound `CC(COc1ccccc1)N(CCCl)Cc1ccccc1` (configuration not stated) [Phenoxybenzamine·HCl] (concentration: 25 µM) returned a mean cell size in the assay with Jurkat [1] of 0.965 ± 0.021. Besides, the cell count in the assay on Jurkat [2] came to 0.746 ± 0.08.

On to `Oc1ncnc2[nH]ncc12` [Allopurinol] (concentration: 25 µM), for which, in the assay on Jurkat [1], the mean cell size came to 0.965 ± 0.013. The compound further gave a cell count in the assay with Jurkat [2] of 0.701 ± 0.13.

The compound `Cn1c(=O)c2[nH]cnc2n(C)c1=O` [Aminophylline] (concentration: 25 µM) yielded a mean cell size in the assay with Jurkat [1] of 0.96 ± 0.035. Besides, the cell count in the assay on Jurkat [2] amounted to 0.984 ± 0.066.

With `NS(=O)(=O)c1cc(C2(O)NC(=O)c3ccccc32)ccc1Cl` (configuration not stated) [Chlorthalidone] (concentration: 25 µM), the mean cell size with Jurkat [1] was 1.03 ± 0.028. Moreover, in the assay with Jurkat [2], the cell count was determined as 0.918 ± 0.044.

For the compound `CC1=C(C(=O)O)N2C(=O)[C@@H](NC(=O)[C@H](N)c3ccc(O)cc3)[C@H]2SC1` [Cefadroxil] (concentration: 25 µM), the mean cell size in the assay on Jurkat [1] was found to be 0.937 ± 0.014. Besides, in the assay with Jurkat [2], the cell count came to 0.895 ± 0.079.

`C[C@]12CC[C@@H]3c4ccc(OS(=O)(=O)O)cc4CC[C@H]3[C@@H]1CCC2=O` [Estropipate] (concentration: 25 µM): the mean cell size in the assay on Jurkat [1] amounted to 1.06 ± 0.069. In addition, the cell count in the assay on Jurkat [2] worked out at 0.747 ± 0.21.

`CCC(=O)NCC[C@@H]1CCc2ccc3c(c21)CCO3` [Ramelteon] (concentration: 25 µM): the mean cell size with Jurkat [1] turned out to be 1.04 ± 0.066. Also, the cell count in the assay on Jurkat [2] was 0.926 ± 0.11.

For the compound `CN(C)CCOC(c1ccccc1)c1ccccc1` [Diphenhydramine·HCl] (concentration: 25 µM), in the assay with Jurkat [1], the mean cell size is 0.967 ± 0.017. In the assay with Jurkat [2], this compound returned a cell count of 0.987 ± 0.042.

In the assay on Jurkat [1], `O=C(O)c1cn(C2CC2)c2cc(N3CCNCC3)c(F)cc2c1=O` [Ciprofloxacin] (concentration: 25 µM) had a mean cell size of 0.9157 ± 0.008. The compound further gave a cell count with Jurkat [2] of 1.04 ± 0.13.

For `O=C(O)CCc1nc(-c2ccccc2)c(-c2ccccc2)o1` [Oxaprozin] (concentration: 2.5 µM), in the assay on Jurkat [1], the mean cell size is 0.966 ± 0.014. In addition, in the assay with Jurkat [2], the cell count was found to be 1.03 ± 0.013.

The compound `N#Cc1ccc(C(c2ccc(C#N)cc2)n2cncn2)cc1` [Letrozole] (concentration: 25 µM) returned a mean cell size in the assay on Jurkat [1] of 1.01 ± 0.028. Besides, the cell count with Jurkat [2] amounted to 0.798 ± 0.019.

The compound `CC(C)c1c(C(=O)Nc2ccccc2)c(-c2ccccc2)c(-c2ccc(F)cc2)n1CC[C@@H](O)C[C@@H](O)CC(=O)O` [Atorvastatin Calcium] (concentration: 25 µM) came in with a mean cell size in the assay on Jurkat [1] of 1.05 ± 0.028. Further, the cell count with Jurkat [2] was determined as 0.552 ± 0.07.

`CCc1cccc2c3c([nH]c12)C(CC)(CC(=O)O)OCC3` (configuration not stated) [Etodolac] (concentration: 25 µM) showed a mean cell size in the assay on Jurkat [1] of 1.08 ± 0.042. The compound further registered a cell count in the assay with Jurkat [2] of 0.947 ± 0.018.

For `CCCCCCCN(CC)CCCC(O)c1ccc(NS(C)(=O)=O)cc1` (configuration not stated) [Ibutilide Fumarate] (concentration: 25 µM), the mean cell size in the assay with Jurkat [1] was found to be 0.936 ± 0.027. The same compound returned a cell count in the assay with Jurkat [2] of 0.903 ± 0.047.

`O=c1n(CCCN2CCN(c3cccc(Cl)c3)CC2)nc2ccccn12` [Trazodone·HCl] (concentration: 25 µM) gave a mean cell size in the assay on Jurkat [1] of 0.967 ± 0.045. In the assay on Jurkat [2], this compound displayed a cell count of 0.878 ± 0.048.

On to `C=C[C@H]1CN2CC[C@H]1C[C@@H]2[C@@H](O)c1ccnc2ccc(OC)cc12` [Quinidine·HCl·H2O] (concentration: 25 µM), for which the mean cell size in the assay on Jurkat [1] worked out at 0.9234 ± 0.0047. Besides, the cell count with Jurkat [2] is 0.665 ± 0.11.

With `O=C(O)c1cc(/N=N/c2ccc(S(=O)(=O)Nc3ccccn3)cc2)ccc1O` [Sulfasalazine] (concentration: 25 µM), in the assay on Jurkat [1], the mean cell size turned out to be 0.965 ± 0.024. Further, the cell count in the assay on Jurkat [2] is 0.914 ± 0.11.

In the assay with Jurkat [1], `Cc1ccc(-c2cc(C(F)(F)F)nn2-c2ccc(S(N)(=O)=O)cc2)cc1` [Celecoxib] (concentration: 25 µM) displayed a mean cell size of 0.966 ± 0.029. In the assay on Jurkat [2], the cell count is 0.514 ± 0.11.

On to `CC(C)OC(=O)CCC/C=C\C[C@@H]1[C@@H](/C=C/[C@@H](O)COc2cccc(C(F)(F)F)c2)[C@H](O)C[C@@H]1O` [Travoprost] (concentration: 25 µM), for which the mean cell size in the assay on Jurkat [1] is 0.92 ± 0.022. The same compound returned a cell count in the assay with Jurkat [2] of 0.668 ± 0.084.

The compound `CNC[C@H](O)c1ccc(O)c(O)c1` [Epinephrine (L-(-)-Epinephrine-(+)-Bitartrate)] (concentration: 25 µM) registered a mean cell size in the assay with Jurkat [1] of 0.959 ± 0.053. The same compound came in with a cell count with Jurkat [2] of 0.855 ± 0.14.
